12-LOX inh – blocks human arachidonate 12S-lipoxygenase | Potency, µM (titrated, usually from 108 µM), for inactives: at the top dose activity change, negative = inhibition, usual class: inhibitors | P18054 | purified 12hLO, xylenol orange hydroperoxide absorbance | actives 1.1% (n = 580,000) | AID 1671190; note: potency is the fitted concentration of half-maximal effect
Target sequence (P18054 whole entry, looked up): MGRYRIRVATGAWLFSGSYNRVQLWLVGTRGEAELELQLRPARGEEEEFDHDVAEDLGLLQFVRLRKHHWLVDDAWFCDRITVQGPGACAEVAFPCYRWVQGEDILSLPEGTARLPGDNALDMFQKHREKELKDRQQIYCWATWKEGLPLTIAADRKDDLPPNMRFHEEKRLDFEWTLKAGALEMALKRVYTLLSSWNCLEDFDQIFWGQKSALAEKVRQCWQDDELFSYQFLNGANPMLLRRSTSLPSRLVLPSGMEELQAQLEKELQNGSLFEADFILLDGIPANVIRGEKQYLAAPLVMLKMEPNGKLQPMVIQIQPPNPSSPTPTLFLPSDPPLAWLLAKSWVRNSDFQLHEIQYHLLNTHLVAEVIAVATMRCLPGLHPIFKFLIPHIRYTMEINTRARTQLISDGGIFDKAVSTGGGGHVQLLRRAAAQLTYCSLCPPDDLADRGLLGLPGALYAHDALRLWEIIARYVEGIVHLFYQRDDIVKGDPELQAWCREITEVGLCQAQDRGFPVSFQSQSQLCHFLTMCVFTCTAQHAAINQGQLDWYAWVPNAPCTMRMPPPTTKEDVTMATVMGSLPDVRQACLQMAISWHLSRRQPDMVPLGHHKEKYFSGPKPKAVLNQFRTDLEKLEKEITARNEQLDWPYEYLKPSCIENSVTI
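Purified human 12hLO at 150 nM in 25 mM Hepes, 0.01% Triton X-100, pH 7.0, preincubated 15 min at room temperature with compound. Reaction started with 40 uM arachidonic acid, 30 min at room temperature. Hydroperoxide measured by Fe-xylenol orange, 573/405 nm absorbance ratio.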
HT1080 IDH1KD tx – toxicity to HT-1080 IDH1 knockdown cells (counter line); Potency, µM (doses to about 46.1 µM), without a hit: at the top dose activity, negative = toxicity, usual class: cytotoxic; actives 2% (n = 360,000); AID 686971; HT-1080 IDH1 knockdown viability, ATP luminescence, 48 h;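 note: potency is the fitted concentration of half-maximal effect; 0% = DMSO wells and -100% = cell-free medium wells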
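Using the IDH1-knockdown HT-1080 line run in the same batch and compound series as the NT line, viability after 48 h at 37 °C was determined by CellTiter-Glo luminescence and expressed as % activity.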
HT1080NT lethal – kills 2HG-producing HT-1080-NT fibrosarcoma cells; HT-1080-NT fibrosarcoma viability, CellTiter-Glo ATP luminescence, 48 h; Potency, µM (doses to about 46.1 µM), without a hit: at the top dose activity, negative = less viability, most hits filed as cytotoxic; actives 1.6% (n = 360,000); AID 686970;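 note: NT is the 2HG producing partner of a matched IDH1 knockdown line; potency is the fitted concentration of half-maximal effect; 0% = DMSO-treated cells and -100% = media-only wells without cells; nearly all actives have a fitted effect of over 55% in size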
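HT-1080-NT; 750 cells/well; 5% FBS RPMI; 48 h compound, 37 degrees C; CellTiter-Glo luminescence; curve fitting and curve-class assignment.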
DT40 TDP1 CPT – DT40-hTDP1 cell growth loss with CPT; chicken DT40 Tdp1-/-;hTDP1 cells + 20 nM CPT, ATP luminescence, 48 h; actives 12% (n = 420,000); Potency, µM (top dose mostly 46.2 µM), inactives show at the top dose activity change, negative = growth inhibition, actives largely listed as inhibitors; note: potency is the fitted concentration of half-maximal effect; nearly all actives have a fitted effect of over 55% in size
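Cell growth measured by CellTiter-Glo luminescence after a minimum 48 h, 37 C compound exposure with 20 nM CPT in Tdp1-knockout DT40 cells stably expressing hTDP1, seeded 400/well; qHTS titration format.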
TDP1 cell noCPT – qHTS for Inhibitors of human tyrosyl-DNA phosphodiesterase 1 (TDP1): qHTS in cells in absence of CPT; actives 15% (n = 420,000); AID 686978, 2013; Potency, µM (doses to about 46.2 µM), for inactives: top-dose activity change, negative = growth inhibition, most hits filed as inhibitors; DT40 Tdp1-/- hTDP1 cells, no CPT, ATP luminescence, 48 h; note: potency is the fitted concentration of half-maximal effect; nearly all actives have a fitted effect of over 55% in size
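Chicken DT40 Tdp1-/- cells stably complemented with human TDP1 were seeded at 400 cells/well with DMSO in place of 20 nM camptothecin. After compound pinning, cells grew at least 48 hr at 37 °C; viability read by CellTiter-Glo luminescence.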
IL1B secr inh – inhibitors of inflammasome signaling (IL-1 beta secretion). activity change, % at 57.5 µM. actives 4.7% (n = 360,000). AID 743279. THP-1 LPS/ATP IL-1B secretion, AlphaLISA, 16 h; stronger effect = lower value; in the data active = activity change below about -50%; inconclusive = mostly about -30% to -49%
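Secreted IL-1B measured by AlphaLISA bead assay after 16 h compound exposure of THP-1 cells; compounds (final up to 57.5 uM) added 1 h before LPS (250 ng/mL) and ATP (1.25 mM) stimulation; lower signal means less secretion.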
* = called active by the depositor; u = inconclusive; x = not tested or not shown; [ ] = another dose, or the depositor's remark. The sample as a whole holds a higher share of hits than the screen did. Unless noted, calls come from the whole dose curve; as a rule, active = well fitted curve in the direction sought with a large enough effect; inconclusive = small, poorly fitted or top-dose-only effect, or another doubt; inactive = no such curve, though single readings can be large; an effect the other way counts as inactive or inconclusive. Unless noted, % is set by controls: 0 for no effect and ±100 for the full control effect.

SMILES | 12-LOX inh | HT1080 IDH1KD tx | HT1080NT lethal | DT40 TDP1 CPT | TDP1 cell noCPT | IL1B secr inh
COc1cccc(C(=O)NNC2=C(C(=O)C(F)(F)F)CCC2)c1 | 217% | 12µM* | u | 2.1µM* | 1.5µM* | 122
N#Cc1ccc(CN2CCN(C(=O)c3ccc(S(=O)(=O)NCc4ccco4)cc3)CC2)cc1 | 30% | -19% | 0% | 10µM* | 2.6µM* | 22
CCCCN(C)C(=O)c1cc2cc3ccc(OC)cc3nc2o1 | 0% | u | u | -16% | -17% | u
COc1cc2c(cc1OC)C(C[C@H]1CN(S(=O)(=O)c3ccccc3)CC[C@H]1CC(=O)O)=NCC2 | 2% | x | x | x | x | x
Cc1nc(SCC(=O)NC2CCS(=O)(=O)C2)c(C#N)c(C)c1C (configuration not stated) | 0% | 1% | 1% | 1% | -9% | 0
COc1ccc(Br)cc1/C=N/NC(=O)Cn1nnnc1N | 191% | -20% | -5% | u | u | 29
FC(F)(F)c1cnc(/C=C/Nc2ccccc2Cl)c(Cl)c1 | u | 0% | -4% | -6% | -10% | 17
O=C(NCCc1ccccc1)c1cc(-c2ccncc2)nc2ccccc12 | -8% | x | x | x | x | x
COc1ccc(-n2c(C)c(C(C)=O)c(C(C)=O)c2C)cc1OC | -7% | 17% | -4% | -17% | -21% | -14
COc1ccc(CNC(=O)c2cc(Nc3ccc(C)cc3C)nc3ccccc23)cc1 | u | x | x | 18µM* | 21µM* | x
O=c1[nH]c2ccc(Cl)cc2c(-c2ccccc2)c1N1CCN(CCO)CC1 | 9% | u | 11µM* | u | u | -19
O=c1[nH]c(=S)ccn1C1OC(CO)C(O)C1O (configuration not stated) | -16% | -22% | u | u | u | 4
CCOc1nc2ccccc2nc1N1CCC(C(=O)NCc2ccccc2Cl)CC1 | 9% | x | x | x | x | x
Cc1ccc(-c2nn(-c3ccc(F)cc3)cc2C(=O)NCCCN2CCCC2=O)cc1 | 0% | -2% | -1% | 0.21µM* | -81% | 16
CCOC(=O)/C=C/C(=O)OCC(=O)N1CCN(C(=O)c2ccco2)CC1 | u | -7% | -11% | 7.3µM* | 15µM* | 0
CC12CCC(=O)N1C(C(=O)Nc1nc3ccccc3s1)CS2 (configuration not stated) | 0% | -3% | 0% | -2% | -2% | 1
CCOc1ccc(-c2cc(C(=O)N3CCOCC3)c3ccccc3n2)cc1 | 6% | x | x | x | x | x
CN(Cc1nc(-c2ccccn2)no1)CC1COc2ccccc2O1 (configuration not stated) | 52% | x | x | x | x | x
O=C(CSc1cc(Cl)ccc1Cl)NC1CCCC1 | -1% | 0% | -11% | -5% | u | -29
O=C(c1ccc2nc(N3CCOCC3)sc2c1)N1CCC(Cc2ccccc2)CC1 | 10% | 0% | u | u | 23µM* | -20
CC(NCc1ccccc1)C(=O)O (configuration not stated) | -41% | x | x | x | x | x
Nc1c(Cl)ncnc1N/N=C/c1cccnc1 | u | 0% | -2% | 5% | 2% | x
Cc1nnc(SCc2ccccc2Cl)c2cc3occc3n12 | -15% | x | x | u | 16µM* | x
C/C(=N\NC(=O)C(=O)Nc1ccc(C)c(Cl)c1)c1ccncc1 | 8% | 22% | 25% | 1.6µM* | 2.3µM* | -4
N#Cc1cccc(Nc2c3c(nc4ccc(Cl)cc24)CCC3)c1 | -9% | x | x | x | x | x
SMILES | 12-LOX inh | HT1080 IDH1KD tx | HT1080NT lethal | DT40 TDP1 CPT | TDP1 cell noCPT | IL1B secr inh
Cn1c(SCC(=O)Nc2nc3ccccc3s2)ncc(C(=O)Nc2ccccc2)c1=O | -20% | x | x | 0% | 1% | x
COC(=O)c1ccc(COC(=O)Cc2c(Cl)cccc2Cl)cc1 | -1% | x | x | x | x | x
COC(=O)c1ccc(CNC(=O)Nn2cnc3ccccc32)cc1 | 24% | x | x | x | x | x
CCc1noc(C)c1C(=O)N1CCCC(N2CCN(c3cccc(Cl)c3)CC2)C1 (configuration not stated) | 8% | -12% | -11% | -18% | u | 18
CCCNC(=O)COc1ccc(-c2nn(C)c(=O)c3ccccc23)cc1 | 1% | 2% | -2% | u | 21µM* | 16
OC(C[n+]1c(Cl)ccc2ccccc21)c1ccccc1 (configuration not stated) | x | x | x | 8.9µM* | u | x
CCOC(=O)C1(CCOc2ccccc2)CCN(Cc2ccc3nonc3c2)CC1 | 8% | -29% | -25% | u | 21µM* | -1
COc1ccccc1NC(=O)c1ccccc1NC(=O)c1ccccc1C(=O)O | 1.8µM* | -6% | 1% | 3% | -13% | -5
Cc1ccc(CNC(=O)c2ccc3c(c2)N(Cc2cccc(C)c2)C(=O)CS3)cc1 | -2% | x | x | u | 21µM* | x
O=C1C=CN2CCOCC2C1 (configuration not stated) | 3% | 12% | -2% | 5% | -3% | 18
Oc1ccc(/C=C/c2ccc3cccc(O)c3n2)cc1Br | u | -20% | u | u | u | 38
COC(=O)c1cn(NC(=O)c2cnccn2)c(=O)c2ccccc12 | -17% | u | u | 7.3µM* | 7.3µM* | 170
COc1cccc(-c2cnc3c(NC(C)=O)cc(-c4ccc(C(=O)N5CCOCC5)cc4)cn23)c1 | 1% | 21µM* | u | 21µM* | 18µM* | u
O=C(Nc1ccccc1)n1ccc(-c2ccc(-n3ccnc3)cc2)n1 | 0% | x | x | x | x | x
COc1cccc(C(C)(O)c2nc(-c3ccc(S(C)(=O)=O)cc3)cs2)c1 (configuration not stated) | -3% | -29% | -17% | u | 18µM* | -10
CC(C)C1C(=O)N(Cc2cn(CC3CCCCC3)nn2)CCS(=O)(=O)N1Cc1ccc(-c2ccc(F)cc2)cc1 (configuration not stated) | -3% | u | u | -20% | 9.2µM* | -23
CCc1ccccc1-n1ncc2c1NC(=O)CC21C(=O)N(CC(N)=O)c2ccccc21 (configuration not stated) | -30% | x | x | x | x | x
CCOC(=O)c1c(C)oc2nc(C)nc(NCc3ccccc3OCC)c12 | -31% | x | x | u | u | x
